Laboratory results as given in PubChem BioAssay (NCATS).
Several values for one entry are separate records, joined by “and”; a condition that tells them apart may be missing. Equal entries are not always repeated. Values without a mark were called inactive. Inconclusive results are not listed. Activity calls are given as the source filed them. Unless noted, calls follow the shape of the dose curve; as a rule, active = well fitted curve in the direction sought with a large enough effect; inconclusive = small, poorly fitted or top-dose-only effect, or another doubt; inactive = no such curve, though single readings can be large; an effect the other way counts as inactive or inconclusive.

Columns and labels:
[1] = Drug repurposing screens with cells derived from glioblastoma tumor samples (AID 1345199); settings: GBM patient neurospheres viability, ATP luminescence, 48 h; also: nearly all actives have a fitted effect of over 40% in size; also: potency is read from the fitted curve at half-maximal effect; as to activity, negative = cell killing: % is scaled to controls: 0 for no effect and ±100 for the full control effect
In short: (§1)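 Four patient lines of CD133+ GBM neurospheres were screened at several concentrations; hits were retested in those lines plus three slower-growing GBM lines, using 48-hour treatment and ATP-based viability.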

[2] = tested on: astro; assay: as above; settings: viability, ATP luminescence, 48 h; series mostly up to 45.9 µM
In short: as §1

[3] = biological target: Nuclear receptor subfamily 1 group I member 2 (Rattus norvegicus) (UniProt Q9R1A7); assay: qHTS assay for small molecule activators of the rat pregnane X receptor (rPXR) signaling pathway (AID 651751; call rule not given here; also: 0% is about no effect); settings: rPXR reporter cells, luciferase (One-Glo), 24 h
[4] = qHTS assay for small molecule activators of the human pregnane X receptor (PXR) signaling pathway (AID 720659; call rule not given here; also: 0% is about no effect); settings: DPX-2 HepG2 CYP3A4-luciferase, 24 h; series mostly up to 92.3 µM
[5] = qHTS assay to identify inhibitors of the type 1 interferon - major histocompatibility complex class I in skeletal muscle: Counter screen cell viability and HiBit confirmation (AID 1347412); settings: iHSKM muscle cells + IFN-b, HiBiT or CellTiter-Glo, 24 h; for activity change, negative = inhibition: Viability, at 45.9 µM (top of the series); also: potency is read from the fitted curve at half-maximal effect; as to activity change, negative = inhibition: % is scaled to controls: 0 for no effect and ±100 for the full control effect; as to all read-outs here: nearly all actives have a fitted effect of over 60% in size
In short: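 After 24 h with human IFN-beta (4 ng/ml) and compound titrations (top 46 uM final, 1:3, 12 points), HLA-B HiBit myoblasts were lysed for either Nano-Glo HiBiT luminescence or CellTiter Glo viability on paired plates.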

[6] = at 45.9 µM (top of the series), tumour line B
[7] = at 45.9 µM (top of the series), tumour line D
[8] = at 46.1 µM (top of the series), tumour line C
[9] = at 46 µM (top of the series), tumour line A

Nuclear receptor subfamily 1 group I member 2 (Rattus norvegicus), sequence (Q9R1A7 whole entry, looked up): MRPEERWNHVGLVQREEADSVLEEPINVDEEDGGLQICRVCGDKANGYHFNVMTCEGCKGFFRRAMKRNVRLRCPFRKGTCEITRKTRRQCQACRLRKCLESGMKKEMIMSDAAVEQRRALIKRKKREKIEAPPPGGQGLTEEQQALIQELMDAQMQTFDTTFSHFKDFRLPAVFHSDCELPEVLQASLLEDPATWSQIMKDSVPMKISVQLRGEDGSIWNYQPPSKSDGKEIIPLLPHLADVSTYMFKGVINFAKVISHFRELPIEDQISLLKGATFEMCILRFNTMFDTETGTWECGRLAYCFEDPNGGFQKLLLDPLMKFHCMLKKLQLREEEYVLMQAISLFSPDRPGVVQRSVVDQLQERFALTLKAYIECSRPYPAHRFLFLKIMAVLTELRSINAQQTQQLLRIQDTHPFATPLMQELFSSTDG

**Q.** For `CCCCC(C)(O)C/C=C/[C@H]1[C@H](O)CC(=O)[C@@H]1CCCCCCC(=O)OC` (some centres not stated), which activity, negative = cell killing [1, 6] is on record?
**A.** -29.2%

**Q.** And the activity, negative = cell killing [1, 7]?
**A.** -0.625%

**Q.** What about the activity, negative = cell killing [1, 8] of the same molecule?
**A.** 7.24%

**Q.** And the Potency [2]?
**A.** inactive

**Q.** With `CCCCC(=O)OCC(=O)[C@]1(O)Cc2c(O)c3c(c(O)c2[C@@H](O[C@H]2C[C@H](NC(=O)C(F)(F)F)[C@H](O)[C@H](C)O2)C1)C(=O)c1c(OC)cccc1C3=O` as the molecule, how does the Potency [2] read?
**A.** 2.24 µM (active)

**Q.** For `Cc1cc(CC(C)CC(C)(C)C)n(O)c(=O)c1` (configuration not stated) (tested in a mixture with another compound), which Potency [2] is on record?
**A.** 20 µM (active)

**Q.** For `Cc1ccccc1`, which activity, negative = cell killing [1, 6] is on record?
**A.** 6.08%

**Q.** And the activity, negative = cell killing [1, 7]?
**A.** -15.8%

**Q.** What about the activity, negative = cell killing [1, 8] of the same molecule?
**A.** 2.61%

**Q.** And the Potency [2]?
**A.** inactive

**Q.** And the max response [3]?
**A.** -1.25% and 0.145%

**Q.** And the outcome [4]?
**A.** inactive

**Q.** For `CCC(=O)NCCC1CCc2ccc3c(c21)CCO3` (configuration not stated), which activity, negative = cell killing [1, 6] is on record?
**A.** -16.2%

**Q.** And the activity, negative = cell killing [1, 8]?
**A.** -14.5%

**Q.** And the Potency ([1]; tumour line A)?
**A.** 11.2 µM (active)

**Q.** And the Potency [2]?
**A.** inactive

**Q.** Which activity, negative = cell killing [1, 8] does the source give for `CC(C)(C)NC(=O)[C@@H]1C[C@@H]2CCCC[C@@H]2CN1C[C@@H](O)[C@H](Cc1ccccc1)NC(=O)[C@H](CC(N)=O)NC(=O)c1ccc2ccccc2n1` here?
**A.** 7.54%

**Q.** What about the Potency ([1]; tumour line A) of the same molecule?
**A.** 4.47 µM (active)

**Q.** What about the Potency [2] of the same molecule?
**A.** inactive

**Q.** Which Potency [2] does the source give for `CCNC(=O)[C@@H]1CCCN1C(=O)[C@H](CCCN=C(N)N)NC(=O)[C@H](CC(C)C)NC(=O)[C@@H](Cc1c[nH]c2ccccc12)NC(=O)[C@H](Cc1ccc(O)cc1)NC(=O)[C@H](CO)NC(=O)[C@H](Cc1c[nH]c2ccccc12)NC(=O)[C@H](Cc1cnc[nH]1)NC(=O)[C@@H]1CCC(=O)N1` here?
**A.** 8.91 µM (active)

**Q.** Which results are given for `CCOC(=O)C1=C(C)NC(C)=C(C(=O)OCC)C1c1ccccc1C=CC(=O)OC(C)(C)C`?
**A.** activity, negative = cell killing [1, 8]: 2.25%; Potency ([1]; tumour line A): 2.24 µM (active); Potency ([1]; tumour line D): 12.6 µM (active); Potency [2]: 20 µM (active)

**Q.** With `O=CCCCC=O` as the molecule, how does the activity, negative = cell killing [1, 6] read?
**A.** -2.9%

**Q.** And the activity, negative = cell killing [1, 7]?
**A.** -3.77%

**Q.** And the activity, negative = cell killing [1, 8]?
**A.** -3.46%

**Q.** And the Potency [2]?
**A.** inactive

**Q.** What about the max response [3] of the same molecule?
**A.** 2.91%

**Q.** And the outcome [4]?
**A.** inactive

**Q.** What does the source list for `COC(=O)[C@H]1[C@H]2C[C@@H]3c4[nH]c5ccccc5c4CCN3C[C@H]2C[C@@H](OC(=O)c2cc(OC)c(OC)c(OC)c2)[C@@H]1OC`?
**A.** activity, negative = cell killing [1, 6]: -12.2%; activity, negative = cell killing [1, 8]: -12.2%; Potency ([1]; tumour line A): 12.6 µM (active); Potency [2]: inactive

**Q.** Which Potency [2] does the source give for `C=C1CC[C@@H]2[C@](C)(CO)[C@H](O)CC[C@@]2(C)[C@@H]1C/C=C1/C(=O)OC[C@H]1O` here?
**A.** 25.1 µM (active)

**Q.** And the Potency ([5]; HiBiT)?
**A.** 12.5 µM (active)

**Q.** What about the activity change, negative = inhibition [5] of the same molecule?
**A.** -7.87%

**Q.** Which activity, negative = cell killing [1, 6] does the source give for `CCCCC/C=C\C/C=C\CCCCCCCC(=O)O` here?
**A.** -6.32%

**Q.** And the activity, negative = cell killing [1, 7]?
**A.** -10.3%

**Q.** What about the activity, negative = cell killing [1, 8] of the same molecule?
**A.** 11.8%

**Q.** And the max response [3]?
**A.** 6.19% and -3.59%

**Q.** What about the outcome [4] of the same molecule?
**A.** inactive

**Q.** Which Potency [2] does the source give for `Clc1cc(Cl)c(OCC#CI)cc1Cl` here?
**A.** inactive

**Q.** For `CC(=O)Oc1c(C)cc(OCC(O)CNC(C)C)c(C)c1C` (configuration not stated), which activity, negative = cell killing [1, 6] is on record?
**A.** -11.9%

**Q.** What about the activity, negative = cell killing [1, 7] of the same molecule?
**A.** 5.15%

**Q.** What about the activity, negative = cell killing [1, 8] of the same molecule?
**A.** 13.3%

**Q.** And the Potency [2]?
**A.** inactive

**Q.** With `CCCCCCCCCCCCCCCCCCOP(=O)([O-])OC1CC[N+](C)(C)CC1` as the molecule, how does the activity, negative = cell killing ([1]; at 20 µM (top of the series), tumour line C) read?
**A.** -12.3%

**Q.** What about the activity, negative = cell killing ([1]; at 21.2 µM (top of the series), tumour line B) of the same molecule?
**A.** -9.9%

**Q.** And the activity, negative = cell killing ([1]; at 21.2 µM (top of the series), tumour line D)?
**A.** -6.99%

**Q.** What about the Potency [2] of the same molecule?
**A.** inactive

**Q.** For `O=S(=O)(O)c1cc(O)c2c(N=Nc3ccc(Nc4ccccc4)c4c(S(=O)(=O)O)cccc34)cc(S(=O)(=O)O)cc2c1`, which Potency [2] is on record?
**A.** 14.1 µM (active)

**Q.** Which activity, negative = cell killing [1, 6] does the source give for `CC(C)=O` here?
**A.** -1.76%

**Q.** And the activity, negative = cell killing [1, 7]?
**A.** -10.6%

**Q.** What about the activity, negative = cell killing [1, 8] of the same molecule?
**A.** -8.82%

**Q.** What about the max response [3] of the same molecule?
**A.** 2.78%

**Q.** What about the outcome [4] of the same molecule?
**A.** inactive

**Q.** For `CCCCC(CC)COC(=O)CC(C(=O)OCC(CC)CCCC)S(=O)(=O)O` (configuration not stated), which activity, negative = cell killing [1, 6] is on record?
**A.** 1.3%

**Q.** What about the activity, negative = cell killing [1, 9] of the same molecule?
**A.** -17.3% and -22.7%

**Q.** And the activity, negative = cell killing [1, 8]?
**A.** -38.9%

**Q.** What about the max response [3] of the same molecule?
**A.** 6.97%

**Q.** Which results are given for `CCOc1ccc2c(c1)C(C)=CC(C)(C)N2`?
**A.** activity, negative = cell killing [1, 8]: -10%; Potency ([1]; tumour line A): 39.8 µM (active); Potency [2]: inactive

**Q.** For `CCOc1ccc(N=Nc2ccc(N)cc2N)cc1`, which Potency [2] is on record?
**A.** 2.51 µM (active)

**Q.** What does the source list for `CCCCCCCC/C=C\CCCCCCCC(=O)O`?
**A.** activity, negative = cell killing [1, 6]: 3.38%; activity, negative = cell killing [1, 7]: -14.1%; activity, negative = cell killing [1, 8]: 14.2%; Potency [2]: inactive; max response [3]: 0.673% and 2.82%; outcome [4]: inactive

**Q.** Which activity change, negative = inhibition [5] does the source give for `C[C@@H]1CCN(C(=O)CC#N)C[C@@H]1N(C)c1ncnc2[nH]ccc12` here?
**A.** -5.51%

**Q.** For `O=C(Nc1ccc(Br)cc1)c1cc(Br)c(Br)s1`, which Potency [2] is on record?
**A.** 11.2 µM (active)

**Q.** With `COC(F)(F)C(Cl)Cl` as the molecule, how does the activity, negative = cell killing [1, 6] read?
**A.** -7.55%

**Q.** And the activity, negative = cell killing [1, 7]?
**A.** -1.1%

**Q.** What about the activity, negative = cell killing [1, 9] of the same molecule?
**A.** -22%

**Q.** What about the Potency [2] of the same molecule?
**A.** inactive
